Results filed as inconclusive are left out. Calls of active or inactive are those of the source. Unless noted, calls come from the whole dose curve; as a rule, active = well fitted curve in the direction sought with a large enough effect in the repeat runs; inconclusive = weak or mixed curves; inactive = no such curve, though single readings can be large; an effect the other way counts as inactive or inconclusive.
Assays:
[1] = qHTS assay for small molecule agonists of the p53 signaling pathway (AID 651631; calls by dose curve; note: nearly all actives have a fitted effect of over 15% in size)
Summary of the method: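 Read-out is beta-lactamase FRET fluorescence measured 2 h after substrate addition at room temperature, in HCT-116 cells with a p53 response element-driven reporter exposed to compounds for 16 h at 37 °C.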

[2] = qHTS assay for small molecules that induce genotoxicity in human embryonic kidney cells expressing luciferase-tagged ATAD5 (AID 651632); note: nearly all actives have a fitted effect of over 15% in size
Summary of the method: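 Quantitative HTS in HEK293T expressing luciferase-tagged ATAD5, whose levels rise upon DNA damage. Exposure ran 16 hr at 37C and 5% CO2, with luminescence read 30 min after Amplite addition at room temperature.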

[3] = qHTS assay for small molecule agonists of the p53 signaling pathway - cell viability (AID 651633; calls by dose curve;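 note: p53RE-bla HCT reporter cells with a stable beta-lactamase p53 reporter; series mostly up to about 83 µM; nearly all actives have a fitted effect of over 30% in size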)
Summary of the method: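 p53RE-bla cells were treated with compound for 16 hours at 37 C. Cytotoxicity was then measured as CellTiter-Glo luminescence after 30 min at room temperature.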

[4] = qHTS assay for small molecules that induce genotoxicity in human embryonic kidney cells expressing luciferase-tagged ATAD5 - cell viability (AID 651634; calls by dose curve; note: nearly all actives have a fitted effect of over 25% in size)
Summary of the method: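 After 15.5 hr incubation with compound at 37C, 5% CO2, HEK293T ATAD5-luciferase cells received CellTiter-Fluor reagent; fluorescence intensity was quantified following 30 min at 37C.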

[5] = qHTS assay for small molecule disruptors of the mitochondrial membrane potential - cell viability (AID 720634; calls by dose curve;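 note: human HepG2 liver cancer cells; series mostly up to about 83 µM; nearly all actives have a fitted effect of over 20% in size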)
Summary of the method: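 ATP-based luminescent viability readout (CellTiter-Glo, 30 min, room temperature) in HepG2 cells multiplexed with the m-MPI membrane potential dye; compound exposure lasted 1 hr at 37 C.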

[6] = qHTS assay for small molecule disruptors of the mitochondrial membrane potential (AID 720635)
Summary of the method: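 HepG2 cells exposed to compound 1 hr at 37C, then Mito-MPS dye 30 min. Ratio read of aggregate (540/590 nm) versus monomer (490/535 nm) fluorescence.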

[7] = qHTS assay to test for compound auto fluorescence at 590 nm (red) in HepG2 cells (AID 720674)
Summary of the method: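 Seeding: 2,000 HepG2 cells/well, MEM/10% FBS, overnight 37 C. Dosing: compound vs DMSO. Incubation: 1 hr, 37 C, 5% CO2. Read: fluorescence 540 ex/590 em, Rose Bengal sodium as red reference.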

[8] = qHTS assay to test for compound auto fluorescence at 535 nm (green) in HepG2 cells (AID 720675)
[9] = qHTS assay to test for compound auto fluorescence at 460 nm (blue) in HEK293 cells (AID 720678)
Summary of the method: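 Cells were seeded and left to adhere for 4-5 hr at 37C. Compounds were then pin-transferred. After an overnight incubation at 37C under 5% CO2, intrinsic fluorescence at 405/460 nm was measured and referenced to triamterene.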

[10] = qHTS assay to test for compound auto fluorescence at 590 nm (red) in HEK293 cells (AID 720679)
Summary of the method: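 Each well held 2,000 HEK293 cells in medium containing 10% dialyzed FBS. Following 4-5 hr attachment at 37C, 23 nL test compound or DMSO was added; plates sat overnight, and red fluorescence (540/590nm) was recorded.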

[11] = qHTS assay to test for compound auto fluorescence at 535 nm (green) in HEK293 cells (AID 720680)
[12] = qHTS assay to test for compound auto fluorescence at 460 nm (blue) in HEK293 cell free culture (AID 720681)
Summary of the method: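 Compounds were added to cell-free DMEM with 10% FBS and fluorescence read directly. The blue channel used 405 nm excitation and 460 nm emission, with triamterene as the reference fluorophore.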

[13] = qHTS assay to test for compound auto fluorescence at 535 nm (green) in HEK293 cell free culture (AID 720682)
Summary of the method: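 Fluorescein serves as the green reference fluorophore; each compound's intrinsic emission at 535 nm (excitation 485 nm) is reported as an equivalent amount of that dye, measured in serum-containing DMEM without cells.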

[14] = qHTS assay to test for compound auto fluorescence at 590 nm (red) in HEK293 cell free culture (AID 720683)
Summary of the method: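 Cell-free wells of DMEM with 10% FBS received compound, and intrinsic fluorescence was read at excitation/emission 540/590 nm. Values expressed as equivalence to Rose Bengal sodium.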

[15] = qHTS assay to test for compound auto fluorescence at 590 nm (red) in HepG2 cell free culture (AID 720684)
Summary of the method: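 Rose Bengal sodium served as the reference for red signal. Test compounds were dispensed into serum-containing MEM (10% FBS) without cells, and plates were read at 540/590 nm.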

[16] = qHTS assay to test for compound auto fluorescence at 460 nm (blue) in HepG2 cell free culture (AID 720685)
Summary of the method: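 Cell-free plates of MEM plus 10% FBS received 23 nL compound or DMSO vehicle; blue-channel (405/460 nm) intensity scored against triamterene as reference fluorophore.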

[17] = qHTS assay to test for compound auto fluorescence at 535 nm (green) in HepG2 cell free culture (AID 720686)
[18] = qHTS assay to test for compound auto fluorescence at 460 nm (blue) in HepG2 cells (AID 720687)
Summary of the method: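 HepG2 cells in MEM with 10% FBS, attached overnight at 37 C, were exposed to compound or DMSO for 1 hr at 37 C, 5% CO2. Blue fluorescence was read at 405/460 nm, with triamterene as reference fluorophore.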

[19] = qHTS assay to identify small molecule antagonists of the glucocorticoid receptor (GR) signaling pathway - cell viability counter screen (AID 720693); note: nearly all actives have a fitted effect of over 55% in size
[20] = qHTS assay for identifying genotoxic compounds that show differential cytotoxicity against isogenic chicken DT40 cell lines with known DNA damage response pathways - Rad54/Ku70 mutant cell line (AID 743015); note: nearly all actives have a fitted effect of over 60% in size
[21] = qHTS assay to identify small molecule antagonists of the androgen receptor (AR) signaling pathway - cell viability counter screen (AID 743033; note: nearly all actives have a fitted effect of over 45% in size)
[22] = qHTS assay to identify small molecule antagonists of the androgen receptor (AR) signaling pathway using the MDA cell line - cell viability counter screen (AID 743041; note: nearly all actives have a fitted effect of over 45% in size)
Summary of the method: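 Cytotoxicity counter screen: MDA-kb2 AR-luc cells, compound + R1881, 16 h, 37C, 0% CO2; CellTiter-Fluor added at 15.5 h, fluorescence read after 30 min.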

[23] = qHTS assay to identify small molecule antagonists of the thyroid receptor (TR) signaling pathway - cell viability counter screen (AID 743064); note: nearly all actives have a fitted effect of over 50% in size
Summary of the method: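 Fluorescence from CellTiter-Fluor, added after 23.5 h exposure at 37 °C, reported viability of GH3.TRE-Luc cells co-treated with compound and 1 nM T3. Measured in the same wells as the luciferase TR readout.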

[24] = qHTS assay to identify small molecule antagonists of the thyroid receptor (TR) signaling pathway (AID 743065); note: series mostly up to about 70 µM; nearly all actives have a fitted effect of over 55% in size
Summary of the method: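 GH3.TRE-Luc rat pituitary cells (two TREs driving luciferase) were dosed with compound, then stimulated with 1 nM T3 (final) for 23.5 h at 37 C. ONE-Glo luminescence was the read-out, with CellTiter-Fluor fluorescence as the cytotoxicity counter-screen.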

[25] = tested on: thyroid hormone receptor (rat, GH3 cells); assay: qHTS assay to identify small molecule agonists of the thyroid receptor (TR) signaling pathway (AID 743066; calls by dose curve)
[26] = biological target: Estrogen receptor (Homo sapiens) (UniProt P03372); assay: qHTS assay to identify small molecule antagonists of the estrogen receptor alpha (ER-alpha) signaling pathway (AID 743069; active = well fitted curve in the direction sought with a large enough effect in the signal ratio in the repeat runs, not every such curve was filed as active; the % refers to the signal ratio)
Summary of the method: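 Beta-lactamase FRET fluorescence is read after 2 hr at room temperature with LiveBLAzer B/G substrate. Before that, ER-alpha-bla HEK293 cells sit 4 hr after plating, then receive compound plus 17beta-estradiol and incubate 18 hr at 37C.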

[27] = biological target: Estrogen receptor (Homo sapiens) (UniProt P03372); assay: qHTS assay to identify small molecule agonists of the estrogen receptor alpha (ER-alpha) signaling pathway (AID 743075; calls by dose curve;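 note: HEK293 GripTite cells with ER-alpha and UAS-driven beta-lactamase reporter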)
[28] = biological target: Estrogen receptor (Homo sapiens) (UniProt P03372); assay: qHTS assay to identify small molecule agonists of the estrogen receptor alpha (ER-alpha) signaling pathway using the BG1 cell line (AID 743079); note: nearly all actives have a fitted effect of over 20% in size
[29] = qHTS assay to identify small molecule antagonists of the estrogen receptor alpha (ER-alpha) signaling pathway using the BG1 cell line (AID 743080; calls by dose curve; note: series mostly up to about 70 µM; nearly all actives have a fitted effect of over 25% in size)
Summary of the method: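 Antagonist mode: compounds in DMSO were pinned onto BG1-Luc-4E2 cells alongside 17beta-estradiol agonist, incubated 21.5 h, and ERE-driven luciferase measured with ONE-Glo. Cytotoxicity was multiplexed using CellTiter-Fluor fluorescence.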

[30] = qHTS assay to identify small molecule antagonists of the estrogen receptor alpha (ER-alpha) signaling pathway using the BG1 cell line - cell viability counter screen (AID 743081);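 note: compound given together with 17beta-estradiol as the ER stimulus; series mostly up to about 70 µM; nearly all actives have a fitted effect of over 45% in size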
Aromatase (Homo sapiens) = Aromatase (Homo sapiens) (UniProt P11511); assay: qHTS assay to identify aromatase inhibitors (AID 743083); note: series mostly up to about 70 µM; nearly all actives have a fitted effect of over 55% in size
[31] = qHTS assay to identify aromatase inhibitors - cell viability counter screen (AID 743084);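 note: cells stimulated with testosterone during compound exposure; nearly all actives have a fitted effect of over 55% in size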
[32] = biological target: Aryl hydrocarbon receptor (Homo sapiens) (UniProt P35869); assay: qHTS assay to identify small molecule that activate the aryl hydrocarbon receptor (AhR) signaling pathway (AID 743085);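 note: HG2L7.5c1 human HepG2 liver cells with stably integrated DRE-driven firefly reporter; series mostly up to about 70 µM; nearly all actives have a fitted effect of over 15% in size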
Summary of the method: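 Cell line HG2L7.5c1 (human hepatoma, 20× DRE-luc). Plated, 5 h 37C, compound/DMSO added, 24 h 37C. CellTiter-Fluor 30 min 37C → fluorescence; then ONE-Glo 30 min RT → luminescence.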

[33] = qHTS assay to identify small molecule that activate the aryl hydrocarbon receptor (AhR) signaling pathway - cell viability counter screen (AID 743086);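 note: HepG2 liver cells carrying the AhR DRE luciferase reporter; series mostly up to about 70 µM; nearly all actives have a fitted effect of over 45% in size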
Summary of the method: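 HepG2-AhR-luc (HG2L7.5c1) cells, 4000/well, treated 24 h at 37 C with compound; viability measured as CellTiter-Fluor fluorescence after 30 min in the same wells as the luciferase read.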

[34] = biological target: Peroxisome proliferator-activated receptor gamma (Homo sapiens) (UniProt P37231); assay: qHTS assay to identify small molecule agonists of the peroxisome proliferator-activated receptor gamma (PPARg) signaling pathway (AID 743094; active = well fitted activation curve with a large enough effect in the signal ratio in the repeat runs, not every such curve was filed as active; the % refers to the signal ratio)
Summary of the method: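 Reporter activation was scored by fluorescence of cleaved LiveBLAzer B/G substrate (1 h, room temperature) in PPARg-bla HEK293H cells previously treated 17 h at 37C with DMSO-dissolved compounds.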

[35] = qHTS assay to identify small molecule antagonists of the estrogen related receptor (ERR) signaling pathway - cell viability counter screen (AID 1224818);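 note: series mostly up to about 46 µM; viability measured after 17.5 h of compound exposure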
Summary of the method: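 Quantitative high-throughput viability counter screen in ERR cells. Compounds (DMSO) incubated 17.5 h at 37 C; read-out was CellTiter-Fluor fluorescence.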

[36] = qHTS assay to identify small molecule antagonists of the estrogen related receptor (ERR) signaling pathway (AID 1224819;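 note: luminescence from an ERR-driven luciferase reporter measured with One-Glo reagent; series mostly up to about 46 µM; nearly all actives have a fitted effect of over 50% in size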)
Summary of the method: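 ERR reporter cell line (NTP) plated at 2,000 cells/well, settled 6 h at 37C/5% CO2, then exposed to LOPAC compounds for 18 h at 37C. One-Glo luciferase luminescence read after 30 min at room temperature.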

[37] = qHTS assay to identify small molecule agonists of the estrogen related receptor (ERR) signaling pathway (AID 1224820)
Summary of the method: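 Luminescence readout (One-Glo, 30 min RT) from NTP-supplied ERR cell line exposed to compounds for 18 h at 37 C. Cells seeded 2,000 per well and pre-incubated 6 h before pin-tool compound transfer.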

[38] = tested on: estrogen-related receptor alpha (ERRalpha) with PGC-1alpha coactivator, human; assay: qHTS assay to identify small molecule antagonists of the estrogen related receptor signaling pathway with the pleiotropic PPARgamma coactivator (PGC) (AID 1224821; calls by dose curve;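 note: series mostly up to about 46 µM; lower luminescence signal means antagonism of PGC/ERR signalling; nearly all actives have a fitted effect of over 50% in size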)
Summary of the method: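 PGC/ERR reporter cells; 6 h pre-incubation 37 C/5% CO2; pin-tool compound in DMSO, 18 h 37 C; One-Glo added, 30 min RT; luminescence read. qHTS antagonist mode.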

[39] = qHTS assay to identify small molecule antagonists of the estrogen related receptor signaling pathway with the pleiotropic PPARgamma coactivator (PGC) cell viability counter screen (AID 1224822; note: series mostly up to about 46 µM)
Summary of the method: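 Cytotoxicity in the PGC/ERR cell line is assessed with CellTiter-Fluor, read as fluorescence intensity 30 min after reagent addition, following 17.5 h compound treatment at 37 C.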

[40] = qHTS assay to identify small molecule agonists of the estrogen related receptor signaling pathway with the pleiotropic PPARgamma coactivator (PGC) (AID 1224823)
Summary of the method: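 Luminescence readout (One-Glo, 30 min RT) from PGC/ERR cell line treated 18 h at 37 C with pin-tool-delivered DMSO compound solutions; cells plated 6 h before dosing. Quantitative HTS format.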

[41] = qHTS assay to identify small molecule phospholipidosis (PLD) inducers (AID 1259344; active = well fitted curve in the direction sought with a large enough effect; an effect the other way counts as inactive or inconclusive)
Summary of the method: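 Read-out is LipidTOX Red fluorescence (ex 595/em 615) imaged in HepG2 cells after 24 h compound exposure at 37 C, with Hoechst nuclear counterstain (ex 352/em 461) allowing per-cell normalisation.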

Measured: Potency

Estrogen receptor (Homo sapiens), sequence (P03372 whole entry, looked up): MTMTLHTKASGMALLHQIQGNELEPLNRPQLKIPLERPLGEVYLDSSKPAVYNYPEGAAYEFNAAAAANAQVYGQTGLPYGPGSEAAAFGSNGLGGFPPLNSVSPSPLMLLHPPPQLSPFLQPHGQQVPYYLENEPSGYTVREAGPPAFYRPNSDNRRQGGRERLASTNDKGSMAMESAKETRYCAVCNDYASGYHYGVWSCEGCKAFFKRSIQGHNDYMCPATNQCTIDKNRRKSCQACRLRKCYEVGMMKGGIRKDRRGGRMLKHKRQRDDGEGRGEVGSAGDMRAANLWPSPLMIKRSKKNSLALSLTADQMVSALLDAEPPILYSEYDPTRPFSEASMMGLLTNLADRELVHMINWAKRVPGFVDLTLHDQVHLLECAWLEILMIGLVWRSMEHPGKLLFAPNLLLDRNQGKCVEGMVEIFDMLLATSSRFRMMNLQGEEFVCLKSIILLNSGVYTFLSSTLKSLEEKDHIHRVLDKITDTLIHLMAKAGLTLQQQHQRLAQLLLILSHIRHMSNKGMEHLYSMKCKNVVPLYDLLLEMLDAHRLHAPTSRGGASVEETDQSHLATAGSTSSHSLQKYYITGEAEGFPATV
Aromatase (Homo sapiens), sequence (P11511 whole entry, looked up): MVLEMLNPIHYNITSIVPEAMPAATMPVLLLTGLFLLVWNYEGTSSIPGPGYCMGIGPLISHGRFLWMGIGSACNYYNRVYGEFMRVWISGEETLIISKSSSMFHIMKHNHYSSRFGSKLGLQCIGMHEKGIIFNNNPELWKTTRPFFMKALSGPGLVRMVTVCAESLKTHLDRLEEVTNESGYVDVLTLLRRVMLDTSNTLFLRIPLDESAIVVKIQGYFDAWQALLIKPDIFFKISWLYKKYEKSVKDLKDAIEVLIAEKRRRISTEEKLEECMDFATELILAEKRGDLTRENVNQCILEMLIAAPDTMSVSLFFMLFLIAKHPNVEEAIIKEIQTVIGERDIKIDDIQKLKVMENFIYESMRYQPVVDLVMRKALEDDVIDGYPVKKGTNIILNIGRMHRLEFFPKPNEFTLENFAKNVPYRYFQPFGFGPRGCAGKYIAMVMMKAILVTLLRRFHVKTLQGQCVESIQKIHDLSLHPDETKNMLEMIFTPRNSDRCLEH
Peroxisome proliferator-activated receptor gamma (Homo sapiens), sequence (P37231 whole entry, looked up): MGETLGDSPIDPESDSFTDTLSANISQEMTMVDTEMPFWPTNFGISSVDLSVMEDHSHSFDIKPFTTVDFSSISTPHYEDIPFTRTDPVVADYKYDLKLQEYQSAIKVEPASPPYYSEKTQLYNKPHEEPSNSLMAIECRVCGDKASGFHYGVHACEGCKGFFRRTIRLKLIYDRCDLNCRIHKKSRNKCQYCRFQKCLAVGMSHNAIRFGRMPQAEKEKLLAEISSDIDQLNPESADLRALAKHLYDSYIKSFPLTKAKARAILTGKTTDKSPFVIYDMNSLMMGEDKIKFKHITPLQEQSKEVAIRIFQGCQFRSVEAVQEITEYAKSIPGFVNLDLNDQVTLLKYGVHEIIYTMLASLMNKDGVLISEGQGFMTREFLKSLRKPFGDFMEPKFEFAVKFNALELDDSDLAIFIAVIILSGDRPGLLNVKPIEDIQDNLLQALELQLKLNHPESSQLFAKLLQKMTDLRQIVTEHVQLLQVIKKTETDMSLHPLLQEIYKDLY
Aryl hydrocarbon receptor (Homo sapiens), sequence (P35869 whole entry, looked up): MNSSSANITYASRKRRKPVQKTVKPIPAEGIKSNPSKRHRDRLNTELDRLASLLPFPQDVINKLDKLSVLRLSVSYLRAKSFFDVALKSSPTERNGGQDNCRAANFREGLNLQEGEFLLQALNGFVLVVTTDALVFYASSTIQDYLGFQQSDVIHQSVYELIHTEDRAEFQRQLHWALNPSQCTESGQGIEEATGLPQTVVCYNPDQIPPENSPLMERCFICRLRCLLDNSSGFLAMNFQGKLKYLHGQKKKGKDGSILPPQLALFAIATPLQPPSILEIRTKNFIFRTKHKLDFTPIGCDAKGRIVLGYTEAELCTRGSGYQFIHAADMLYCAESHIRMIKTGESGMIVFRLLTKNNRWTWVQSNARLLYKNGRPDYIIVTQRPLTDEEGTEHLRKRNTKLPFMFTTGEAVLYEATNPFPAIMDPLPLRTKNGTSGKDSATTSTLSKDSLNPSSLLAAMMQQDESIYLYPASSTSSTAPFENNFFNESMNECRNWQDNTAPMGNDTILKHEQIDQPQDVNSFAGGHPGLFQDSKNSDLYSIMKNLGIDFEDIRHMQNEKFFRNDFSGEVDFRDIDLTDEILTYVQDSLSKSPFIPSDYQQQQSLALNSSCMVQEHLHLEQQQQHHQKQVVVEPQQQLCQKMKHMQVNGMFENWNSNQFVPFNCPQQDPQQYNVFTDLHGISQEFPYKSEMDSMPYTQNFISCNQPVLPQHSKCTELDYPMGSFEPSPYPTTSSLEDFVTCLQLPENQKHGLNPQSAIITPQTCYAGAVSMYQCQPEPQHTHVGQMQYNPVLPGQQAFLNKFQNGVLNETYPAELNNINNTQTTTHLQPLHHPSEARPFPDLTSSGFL

O=P(O)(O)C(Cl)(Cl)P(=O)(O)O
inactive: all assays above

NC1CCc2cc(O)c(O)cc2C1 (configuration not stated)
inactive: [35] | [36] | [37] | [38] | [40]

C[N+]1(C)CCOC(O)(c2ccc(-c3ccc(C4(O)C[N+](C)(C)CCO4)cc3)cc2)C1 (configuration not stated)
inactive: [35] | [36] | [38] | [39] | [40]
